Source: a collection of fitness landscapes (doi:10.1016/j.celrep.2020.107928)
The full ranking holds about 81,000 sequences; the median of “one-hybrid fitness for binding NBS DNA” is about -0.1, and the highest 2% start at about 0.36. The list comes from a sample in which the highest values are over-represented; it also holds similar and randomly drawn sequences.

B1: Caulobacter ParB omega fusion; a variant is named by its letters at X, in order, B8GW30 (parent)
chain: MESVVVGEPGMSEGRRGLGRGLSALLGEVDAAPAQAPGEQLGGSREAPIEILQRNPDQPRRTFREEDLEDLSNSIREKGVLQPILVRPSPDTAGEYQIVAGERAWRAAQRAGLKTVPIMVRELDDLAVLEIGIIENVQRADLNVLEEALSYKVLMEKFERTQENIAQTIGKSXSHVANXMRLLXLPDEVQSYLVSGELTAXHARAIAAAADPVALAKQIIEGGLSVRETEALARKAPNLSAGKSKGGRPPRVKDTDTQALESDLSSVLGLDVSIDHRGSTGTLTITYATLEQLDDLCNRLTRGI

Variants of: B1
Experiment: one-hybrid fitness for binding NBS DNA (the Noc-binding site; scaled: cognate 1, non-cognate 0); higher = stronger binding
Conditions: with NBS DNA site
Outline: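 In E. coli USO, a HIS3 reporter with its site placed 19 bp from the promoter was used to select Caulobacter ParB variants randomised at four specificity codons. Growth lasted 48 hours at 37°C on histidine-free M9 containing 0.1 mM IPTG and 5 mM 3-AT. Fitness was taken as the log change in variant-to-wild-type read ratio from Illumina sequencing of pre- and post-selection plasmids, rescaled between the non-cognate and cognate sites.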
For QCGQ, the “one-hybrid fitness for binding NBS DNA” value was 0.24.
With QRGC the “one-hybrid fitness for binding NBS DNA” value was 0.402.
For QRGD, the “one-hybrid fitness for binding NBS DNA” value was 0.293.
QCGM was tested, and the “one-hybrid fitness for binding NBS DNA” value was no more than 0.2.
For QRGP, the “one-hybrid fitness for binding NBS DNA” value was 0.301.
With QRGQ the “one-hybrid fitness for binding NBS DNA” value was 0.435.
QPGC was tested, and the “one-hybrid fitness for binding NBS DNA” value was no more than 0.2.
QRGS was tested, and the “one-hybrid fitness for binding NBS DNA” value was 0.7.
With QCGC the “one-hybrid fitness for binding NBS DNA” value was 0.244.
With QSGQ the “one-hybrid fitness for binding NBS DNA” value was no more than 0.2.
With QRGM the “one-hybrid fitness for binding NBS DNA” value was 0.436.
For QSGM, the “one-hybrid fitness for binding NBS DNA” value was no more than 0.2.
For VHHD, the “one-hybrid fitness for binding NBS DNA” value was no more than 0.2.
In the case of KQFT, the “one-hybrid fitness for binding NBS DNA” value is reported as no more than 0.2.
In the case of IGSG, the “one-hybrid fitness for binding NBS DNA” value is reported as no more than 0.2.
For ERAV, the “one-hybrid fitness for binding NBS DNA” value was no more than 0.2.
In the case of LHVR, the “one-hybrid fitness for binding NBS DNA” value is reported as no more than 0.2.
With AGVC the “one-hybrid fitness for binding NBS DNA” value was no more than 0.2.
For QSQV, the “one-hybrid fitness for binding NBS DNA” value was no more than 0.2.
In the case of LPLC, the “one-hybrid fitness for binding NBS DNA” value is reported as no more than 0.2.
With DDTM the “one-hybrid fitness for binding NBS DNA” value was no more than 0.2.
For HYPY, the “one-hybrid fitness for binding NBS DNA” value was no more than 0.2.
In the case of IAHC, the “one-hybrid fitness for binding NBS DNA” value is reported as no more than 0.2.
SVFR was tested, and the “one-hybrid fitness for binding NBS DNA” value was no more than 0.2.
YVTV was tested, and the “one-hybrid fitness for binding NBS DNA” value was no more than 0.2.
PPVI was tested, and the “one-hybrid fitness for binding NBS DNA” value was no more than 0.2.
KLLL was tested, and the “one-hybrid fitness for binding NBS DNA” value was no more than 0.2.
With QRIP the “one-hybrid fitness for binding NBS DNA” value was no more than 0.2.
QAPT was tested, and the “one-hybrid fitness for binding NBS DNA” value was 0.23.
For QRPG, the “one-hybrid fitness for binding NBS DNA” value was no more than 0.2.
For QRPT, the “one-hybrid fitness for binding NBS DNA” value was 0.576.
In the case of QCIT, the “one-hybrid fitness for binding NBS DNA” value is reported as 0.432.
In the case of QSIT, the “one-hybrid fitness for binding NBS DNA” value is reported as 0.353.
QRIT was tested, and the “one-hybrid fitness for binding NBS DNA” value was 0.678.
With QPIT the “one-hybrid fitness for binding NBS DNA” value was no more than 0.2.
With RPKK the “one-hybrid fitness for binding NBS DNA” value was no more than 0.2.
For VPVE, the “one-hybrid fitness for binding NBS DNA” value was no more than 0.2.
With TFHR the “one-hybrid fitness for binding NBS DNA” value was no more than 0.2.
VTIG was tested, and the “one-hybrid fitness for binding NBS DNA” value was no more than 0.2.
With DETM the “one-hybrid fitness for binding NBS DNA” value was no more than 0.2.
LSSE was tested, and the “one-hybrid fitness for binding NBS DNA” value was no more than 0.2.
In the case of IPSD, the “one-hybrid fitness for binding NBS DNA” value is reported as no more than 0.2.
QIKN was tested, and the “one-hybrid fitness for binding NBS DNA” value was 0.223.
With QSKH the “one-hybrid fitness for binding NBS DNA” value was 0.587.
QSVH was tested, and the “one-hybrid fitness for binding NBS DNA” value was no more than 0.2.
For QIKS, the “one-hybrid fitness for binding NBS DNA” value was 0.497.
With QCKS the “one-hybrid fitness for binding NBS DNA” value was 0.711.
QSDH was tested, and the “one-hybrid fitness for binding NBS DNA” value was no more than 0.2.
QSKS was tested, and the “one-hybrid fitness for binding NBS DNA” value was 0.645.
In the case of QIVS, the “one-hybrid fitness for binding NBS DNA” value is reported as no more than 0.2.
With QNKS the “one-hybrid fitness for binding NBS DNA” value was 0.355.
For QPKS, the “one-hybrid fitness for binding NBS DNA” value was no more than 0.2.
TVQG was tested, and the “one-hybrid fitness for binding NBS DNA” value was no more than 0.2.
DATH was tested, and the “one-hybrid fitness for binding NBS DNA” value was no more than 0.2.
YDTE was tested, and the “one-hybrid fitness for binding NBS DNA” value was no more than 0.2.
TATG was tested, and the “one-hybrid fitness for binding NBS DNA” value was no more than 0.2.
In the case of KRHE, the “one-hybrid fitness for binding NBS DNA” value is reported as no more than 0.2.
With MHPT the “one-hybrid fitness for binding NBS DNA” value was no more than 0.2.
With RINQ the “one-hybrid fitness for binding NBS DNA” value was no more than 0.2.
For QTAR, the “one-hybrid fitness for binding NBS DNA” value was 0.768.
With QTAY the “one-hybrid fitness for binding NBS DNA” value was 0.306.
QTAQ was tested, and the “one-hybrid fitness for binding NBS DNA” value was 0.251.
With QTFR the “one-hybrid fitness for binding NBS DNA” value was 0.584.
With QTFG the “one-hybrid fitness for binding NBS DNA” value was no more than 0.2.
In the case of QTFF, the “one-hybrid fitness for binding NBS DNA” value is reported as no more than 0.2.
For SPYR, the “one-hybrid fitness for binding NBS DNA” value was no more than 0.2.
SHAM was tested, and the “one-hybrid fitness for binding NBS DNA” value was no more than 0.2.
In the case of QYKA, the “one-hybrid fitness for binding NBS DNA” value is reported as 0.531.
For QYDA, the “one-hybrid fitness for binding NBS DNA” value was no more than 0.2.
With QYYA the “one-hybrid fitness for binding NBS DNA” value was 0.271.
With QYNA the “one-hybrid fitness for binding NBS DNA” value was 0.269.
For QYVA, the “one-hybrid fitness for binding NBS DNA” value was no more than 0.2.
For QYRA, the “one-hybrid fitness for binding NBS DNA” value was 0.558.
In the case of QPFC, the “one-hybrid fitness for binding NBS DNA” value is reported as no more than 0.2.
For FPTR, the “one-hybrid fitness for binding NBS DNA” value was no more than 0.2.
For KLDM, the “one-hybrid fitness for binding NBS DNA” value was no more than 0.2.
With RCHY the “one-hybrid fitness for binding NBS DNA” value was 0.215.
RRQY was tested, and the “one-hybrid fitness for binding NBS DNA” value was 0.525.
With RRFY the “one-hybrid fitness for binding NBS DNA” value was 0.314.
For RCAY, the “one-hybrid fitness for binding NBS DNA” value was no more than 0.2.
In the case of RPQY, the “one-hybrid fitness for binding NBS DNA” value is reported as no more than 0.2.
RRAY was tested, and the “one-hybrid fitness for binding NBS DNA” value was 0.405.
In the case of RCQY, the “one-hybrid fitness for binding NBS DNA” value is reported as no more than 0.2.
With RRSY the “one-hybrid fitness for binding NBS DNA” value was 0.393.
For RSSY, the “one-hybrid fitness for binding NBS DNA” value was no more than 0.2.
For RSHY, the “one-hybrid fitness for binding NBS DNA” value was no more than 0.2.
With RRHY the “one-hybrid fitness for binding NBS DNA” value was 0.452.
In the case of RCSY, the “one-hybrid fitness for binding NBS DNA” value is reported as no more than 0.2.
With SRQM the “one-hybrid fitness for binding NBS DNA” value was no more than 0.2.
With LMKG the “one-hybrid fitness for binding NBS DNA” value was no more than 0.2.
In the case of SMNN, the “one-hybrid fitness for binding NBS DNA” value is reported as no more than 0.2.
For YTVM, the “one-hybrid fitness for binding NBS DNA” value was no more than 0.2.
With DLVK the “one-hybrid fitness for binding NBS DNA” value was no more than 0.2.
With HQPS the “one-hybrid fitness for binding NBS DNA” value was no more than 0.2.
In the case of VMQT, the “one-hybrid fitness for binding NBS DNA” value is reported as no more than 0.2.
SRLY was tested, and the “one-hybrid fitness for binding NBS DNA” value was no more than 0.2.
For RIDV, the “one-hybrid fitness for binding NBS DNA” value was no more than 0.2.
With AWTG the “one-hybrid fitness for binding NBS DNA” value was no more than 0.2.
In the case of PYAQ, the “one-hybrid fitness for binding NBS DNA” value is reported as no more than 0.2.
With HRAG the “one-hybrid fitness for binding NBS DNA” value was no more than 0.2.
With RNYQ the “one-hybrid fitness for binding NBS DNA” value was no more than 0.2.
RRRY was tested, and the “one-hybrid fitness for binding NBS DNA” value was 0.798.
With RCNY the “one-hybrid fitness for binding NBS DNA” value was 0.221.
RRYY was tested, and the “one-hybrid fitness for binding NBS DNA” value was 0.349.
For RRNY, the “one-hybrid fitness for binding NBS DNA” value was 0.589.
For RRDY, the “one-hybrid fitness for binding NBS DNA” value was 0.306.
For RCRY, the “one-hybrid fitness for binding NBS DNA” value was 0.363.
In the case of WRPY, the “one-hybrid fitness for binding NBS DNA” value is reported as no more than 0.2.
LPLQ was tested, and the “one-hybrid fitness for binding NBS DNA” value was no more than 0.2.
In the case of NRKR, the “one-hybrid fitness for binding NBS DNA” value is reported as 0.309.
QRVR was tested, and the “one-hybrid fitness for binding NBS DNA” value was 0.839.
With QWKR the “one-hybrid fitness for binding NBS DNA” value was 0.356.
In the case of QRKR, the “one-hybrid fitness for binding NBS DNA” value is reported as 1.08.
With YQNG the “one-hybrid fitness for binding NBS DNA” value was no more than 0.2.
For TVTR, the “one-hybrid fitness for binding NBS DNA” value was no more than 0.2.
For LWNE, the “one-hybrid fitness for binding NBS DNA” value was no more than 0.2.
In the case of YAMR, the “one-hybrid fitness for binding NBS DNA” value is reported as no more than 0.2.
YPHD was tested, and the “one-hybrid fitness for binding NBS DNA” value was no more than 0.2.
In the case of LNNS, the “one-hybrid fitness for binding NBS DNA” value is reported as no more than 0.2.
For RSGW, the “one-hybrid fitness for binding NBS DNA” value was no more than 0.2.
In the case of YQIT, the “one-hybrid fitness for binding NBS DNA” value is reported as no more than 0.2.
In the case of RFAL, the “one-hybrid fitness for binding NBS DNA” value is reported as no more than 0.2.
With AGTL the “one-hybrid fitness for binding NBS DNA” value was no more than 0.2.
With QHYQ the “one-hybrid fitness for binding NBS DNA” value was no more than 0.2.
With QHKH the “one-hybrid fitness for binding NBS DNA” value was 0.546.
For QHKF, the “one-hybrid fitness for binding NBS DNA” value was 0.297.
QHKS was tested, and the “one-hybrid fitness for binding NBS DNA” value was 0.655.
In the case of QHKD, the “one-hybrid fitness for binding NBS DNA” value is reported as no more than 0.2.
QHDH was tested, and the “one-hybrid fitness for binding NBS DNA” value was no more than 0.2.
In the case of QHVQ, the “one-hybrid fitness for binding NBS DNA” value is reported as 0.283.
For QHKQ, the “one-hybrid fitness for binding NBS DNA” value was 0.404.
In the case of QHKG, the “one-hybrid fitness for binding NBS DNA” value is reported as 0.345.
For QHKP, the “one-hybrid fitness for binding NBS DNA” value was 0.255.
For QHVN, the “one-hybrid fitness for binding NBS DNA” value was no more than 0.2.
For QHKN, the “one-hybrid fitness for binding NBS DNA” value was 0.427.
In the case of KHEE, the “one-hybrid fitness for binding NBS DNA” value is reported as no more than 0.2.
For SFKI, the “one-hybrid fitness for binding NBS DNA” value was no more than 0.2.
For QVDA, the “one-hybrid fitness for binding NBS DNA” value was no more than 0.2.
In the case of RIMY, the “one-hybrid fitness for binding NBS DNA” value is reported as no more than 0.2.
For HVLC, the “one-hybrid fitness for binding NBS DNA” value was no more than 0.2.
For GDVT, the “one-hybrid fitness for binding NBS DNA” value was no more than 0.2.
GYMF was tested, and the “one-hybrid fitness for binding NBS DNA” value was no more than 0.2.
In the case of QQET, the “one-hybrid fitness for binding NBS DNA” value is reported as 0.371.
With QQWC the “one-hybrid fitness for binding NBS DNA” value was no more than 0.2.
For QQRT, the “one-hybrid fitness for binding NBS DNA” value was 0.8.
With KQWT the “one-hybrid fitness for binding NBS DNA” value was no more than 0.2.
In the case of KQRT, the “one-hybrid fitness for binding NBS DNA” value is reported as 0.225.
For NQRT, the “one-hybrid fitness for binding NBS DNA” value was no more than 0.2.
In the case of QQWT, the “one-hybrid fitness for binding NBS DNA” value is reported as 0.44.
In the case of QQLT, the “one-hybrid fitness for binding NBS DNA” value is reported as 0.45.
QQLN was tested, and the “one-hybrid fitness for binding NBS DNA” value was no more than 0.2.
In the case of QQEI, the “one-hybrid fitness for binding NBS DNA” value is reported as no more than 0.2.
QQLD was tested, and the “one-hybrid fitness for binding NBS DNA” value was no more than 0.2.
QQES was tested, and the “one-hybrid fitness for binding NBS DNA” value was 0.23.
